Structures are written as SMILES. The source made the active and inactive calls. Calls come from the whole dose curve; as a rule, active = well fitted activation curve with a large enough effect; inconclusive = small, poorly fitted or top-dose-only effect, or effect the other way; inactive = flat fitted curve, though single readings scatter.

This test in a line: Cellular Toxicity (caspase-3) Renal Proximal Tubule (AID 667).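 Note: cells exposed to compound for 16 hours at 37 °C before detection.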 The conditions noted are these: renal proximal tubule cells; series mostly up to 91.7 µM. From the text:
NIH Chemical Genomics Center [NCGC]
NIH Molecular Libraries Screening Centers Network [MLSCN]
National Institutes of Environmental Health Sciences [NIEHS]
National Toxicology Program [NTP]
We have developed a 1536-well cell-based assay for quantitative high throughput screening (qHTS) against a number of cell lines to determine in vitro caspase 3/7 activity of small molecules. This particular assay uses the primary kidney proximal tubule cells freshly isolated from rat.
NCGC Assay Protocol Summary:
The Caspase-Glo 3/7 assay (Promega) is a homogeneous method to measure caspase-3 and caspase-7 activities in cultured cells. The quantitation of caspase 3/7 activity is based on the cleavage of a peptide-aminoluciferin substrate. After caspase cleaves the substrate the free aminoluciferin is liberated and serves as the substrate of luciferase, which generates the light. The luminescent signal is proportional to the amount of caspase 3/7 activity present.
Using the Caspase-Glo 3/7 assay, the amount of caspase 3/7 activity was measured in the rat kidney proximal tubule cells with complete culture medium following compound treatment for 16 hours. The assay was performed in opaque white 1536-well plates. In the screen, staurosporine and doxorubicin were used as positive controls. Library compounds were measured for their ability to cause the activation of caspase 3/7 in the cell line, as reflected by an increase in luminescence signal, in a concentration-dependent manner. Data were normalized to the controls for basal activity (DMSO only) and 100% stimulation (10 uM staurosporine). AC50 values were determined from concentration-response data modeled with the standard Hill equation.
qHTS protocol for caspase 3/7 assay in rat kidney proximal tubule cells
[Step] [Parameter] [Value] [Description]
1. Reagent; 5 uL; 1000 rat kidney proximal tubule cells/well
2. Time; 5 hr; 37 °C incubation
4. Controls; 23 nL; doxorubicin 7 pM to 100 uM & staurosporine 1.4 pM to 20 uM
5. Time; 16 hr; 37 °C incubation
6. Reagent; 5 uL; Caspase-Glo 3/7 reagent
7. Time; 1 hr; Room Temperature
8. Detection; Luminescence; Viewlux plate reader
Keywords: caspase 3/7, apoptosis, rat kidney proximal tubule cells, luminescence, NTPHTS, NTPHTS_NCGC, NIEHS, EPA, DSSTox, MLSMR, MLSCN, NIH Roadmap, qHTS, NCGC
Consider `O=c1ccc(=O)[nH][nH]1`, for which the result was inactive.
For the compound `Cc1ccc(N)cc1N`, the outcome was inactive.
The same measure for `CC1CC(=O)O1` (stereo not given): “inactive”; for `Cc1cc(C)cc(OP(=O)(Oc2cc(C)cc(C)c2)Oc2cc(C)cc(C)c2)c1`: “inactive”.
The same measure for `CCBr`: “inactive”.
With `COC(C)(C)C` the entry was “inactive”; with `CC(Cl)(Cl)Cl`, “inactive”.
As to `CC(C)[N+](=O)[O-]`, the compound was classed as inactive.
The same measure for `C=CC#N`: “inactive”.
With `ClCc1ccccc1` the entry was “inactive”.
Consider `Cl/C=C/Cl`, for which the call was inactive.
With `C=C(Cl)CSC(=S)N(CC)CC` the entry was “inactive”.
The same measure for `O=S(=O)(Cl)c1ccccc1`: “inactive”; for `Oc1cc(Cl)c(Cl)c(Cl)c1`: “inactive”.
With `Cc1cc(N=Nc2ccccc2C)ccc1N` the entry was “inactive”.
For `CNC(=O)O/N=C/C(C)(C)S(C)=O` (stereo not given), the outcome was inactive.
For the compound `OCC(Cl)CCl` (stereo not given), the call was inactive.
As to `S=c1[nH]c2ccccc2[nH]1`, the compound was classed as inactive.
The same measure for `C=CCCl`: “inactive”; for `ClCC(Cl)Cl`: “inactive”.
The same measure for `CCNCC`: “inactive”; for `Nc1ccc(Oc2ccc(N)cc2)cc1`: “inactive”.
The same measure for `Cc1ccc([N+](=O)[O-])cc1`: “inactive”; for `CC[N+](=O)[O-]`: “inactive”; for `CN(C)N=O`: “inactive”.
For `O=[N+]([O-])/C=C/c1ccccc1`, the result was inactive.
Take `COc1ccc(C=O)cc1`: the outcome was inactive.
With `Clc1cccc(Cl)c1` the entry was “inactive”; with `CCCCOC(=O)c1ccccc1N`, “inactive”; with `CSSC`, “inactive”.
As to `N#CCCCCC#N`, the outcome was inactive.
The same measure for `ClCCCCl`: “inactive”; for `CCN(CC)N=O`: “inactive”; for `BrCCc1ccccc1`: “inactive”.
The same measure for `Nc1cc(Cl)ccc1Cl`: “inactive”.
With `ClCc1ccccn1` the entry was “inactive”.
Regarding `CC(C)C#N`, the compound was classed as inactive.
On to `CCCCC(CC)COC(=O)c1ccc(C(=O)OCC(CC)CCCC)c(C(=O)OCC(CC)CCCC)c1` (stereo not given), for which the compound was called inactive.
With `C=C(Cl)CCl` the entry was “inactive”; with `O=[N+]([O-])c1ccccc1-c1ccccc1`, “inactive”.

These data come from PubChem BioAssay (NCATS).
